High-throughput results from PubChem.
Compounds with a hit are over-represented: about 21% of the library has one in this group of screens.
Pf growth 48h – P. falciparum growth inhibition at 48 hours (one generation). P. falciparum luciferase growth in erythrocytes, 48 h. Potency, µM (titrated, usually from 28.7 µM), most hits filed as inhibitors. actives 5.9% (n = 310,000)
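Growth was read as firefly luciferase luminescence after a 48 h, 37 C, 5% CO2 exposure of compounds to reporter-bearing P. falciparum cultures (0.1% parasitemia, 2% hematocrit final) in Albumax-supplemented RPMI 1640.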
Shiga toxin inh – blocks Shiga toxin action in Vero cells; Vero cells, Shiga toxin protein synthesis inhibition reporter; inhibition, % at 38.7 µM; actives 9.2% (n = 290,000); AID 2315; in the data active means inhibition mostly above about 28%, no sharp cut-off; inactive means mostly below about 43%
CHX counter – counter-screen hit for Shiga toxin inhibitors, cycloheximide | cell reporter, cycloheximide protein synthesis inhibition counterscreen | max response, % | actives 12% (n = 300,000); in the data active means max response mostly above about 13%, no sharp cut-off; inactive means mostly below about 14%; further: read at 38.3 µM for the half of the compounds with a filed dose
NS1 function inh – inhibitors of influenza NS1 protein function; AID 2326; actives 0.4% (n = 270,000); Potency, µM (doses to about 46.1 µM); calls by dose curve; further: actives are rising curves; nearly all actives have a fitted effect of over 50% in size
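S. cerevisiae expressing influenza A NS1, grown in glucose, washed, then diluted 1:100 into pH 6.0 -URA galactose medium with 23 nl compound. Growth recovery read as OD600; NS1-free strain serves as control.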
Pf growth 96h – P. falciparum growth inhibition at 96 hour, primary screen for plastid delayed-death inhibitors; P. falciparum luciferase reporter growth, 96 h; Potency, µM (highest dose often 28.7 µM), most hits filed as inhibitors; actives 6.9% (n = 320,000); AID 504834
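Readout is luminescence from an integrated firefly luciferase in P. falciparum. Red cells, 2% hematocrit and 0.05% parasitemia final, were cultured with compound through two parasite generations (96 hours) at 37 C, 5% CO2.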
Sm TGR block – S. mansoni TGR enzyme inhibition. Q962Y6. purified TGR, DTNB reduction, TNB absorbance 405 nm. Potency, µM (series often up to 114 µM), most hits filed as inhibitors. actives 3% (n = 360,000). AID 485364; further: nearly all actives have a fitted effect of over 60% in size
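Kinetic colorimetric format: TGR-catalysed, NADPH-driven DTNB reduction monitored via TNB absorbance. Enzyme dispensed at 20 nM; compound exposure 15 min at room temperature before reaction start.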
Each line names hits and unclear results; the compound was inactive in the other large screens. Unless noted, the call rests on the fitted dose curve; in most records, active means well fitted curve in the direction sought with a large enough effect; inconclusive means small, poorly fitted or top-dose-only effect, or another doubt; inactive means no such curve, though single readings can be large; an effect the other way counts as inactive or inconclusive.

O=C(CCNS(=O)(=O)c1ccccc1F)N1CCN(C(c2ccccc2)c2ccccc2)CC1	Pf growth 48h 13.1µM, Pf growth 96h inconclusive (no result: Shiga toxin inh, CHX counter, NS1 function inh)
COc1ccc(/C=N/n2c(N)nc3ccccc32)cc1OC	Pf growth 48h inconclusive, CHX counter 28.9
CCCc1ccc(C(C)NC(=S)NCc2ccc(F)cc2)cc1 (stereo unspecified)	Pf growth 48h inconclusive, Pf growth 96h 12µM, Sm TGR block inconclusive
C=CCOc1ccc(Br)cc1/C=N/O	none (no result: Pf growth 48h)
Cc1nc(-c2ccc(O)c(O)c2)cs1	Sm TGR block inconclusive (no result: Pf growth 48h)
CCCCOc1ccc(C(=O)N/C(=C\c2cccc([N+](=O)[O-])c2)C(=O)OCCC)cc1	Pf growth 48h inconclusive, Pf growth 96h 1.7µM
COc1ccccc1CN(CC(=O)NCc1ccco1)C(=O)CNS(=O)(=O)c1ccc(C)cc1	Pf growth 48h inconclusive, Sm TGR block 28µM
CCc1nnc(NC(=O)C2CCCCC2)s1	CHX counter 39
CCCSc1ncc(Cl)c(C(=O)N(Cc2ccc(N(C)C)cc2)C2CCS(=O)(=O)C2)n1 (stereo unspecified)	none (no result: Pf growth 48h, Shiga toxin inh, CHX counter, NS1 function inh, Pf growth 96h)
COc1ccc(S(=O)(=O)N2Cc3ccccc3CC2C(=O)Nc2ccc(O)cc2)cc1OC (stereo unspecified)	Pf growth 48h inconclusive, Pf growth 96h 3.7µM
CCCCC(=O)Nc1ccc(OCc2cc(=O)n3c(C)csc3n2)cc1	none (no result: Pf growth 48h, Shiga toxin inh, CHX counter, NS1 function inh, Pf growth 96h)
Cc1ccc(CCNC(=O)C2CCC(CNc3c(N4CCCC4)c(=O)c3=O)CC2)cc1 (stereo unspecified)	Pf growth 96h inconclusive, Sm TGR block inconclusive (no result: Pf growth 48h)
CSC(=S)N/N=C(\C)c1ccc(Br)cc1	Pf growth 48h inconclusive, Shiga toxin inh 45.3, CHX counter 29.5
COc1ccc(NC(=O)c2cc3c(Cl)nc4ccccc4c3s2)cc1OC	Pf growth 48h 2.1µM
Cc1ccc2c(CN3CCC(C)CC3)cc(=O)oc2c1C	Pf growth 48h inconclusive, Shiga toxin inh 123.1, CHX counter 54.9, Pf growth 96h inconclusive
CC(=O)Nc1ccc(S(=O)(=O)N2CCN(c3ccc(C)c(C)c3)CC2)cc1	none (no result: Pf growth 48h, Shiga toxin inh, CHX counter, NS1 function inh, Pf growth 96h)
CC12CCC=CC1C(c1ccc(Br)cc1F)N(Cc1ccccc1)C2=O (stereo unspecified)	none (no result: Pf growth 48h, NS1 function inh, Pf growth 96h, Sm TGR block)
CS(=O)(=O)NN1C(=O)c2ccccc2NC1c1c[nH]c2ccccc12 (stereo unspecified)	none
COC(=O)c1sccc1S(=O)(=O)Nc1ccc(C)cc1	CHX counter 16.0
O=C(NCCc1nc2ccccc2n1Cc1ccccc1)c1ccco1	none (no result: Pf growth 48h, Shiga toxin inh, CHX counter, NS1 function inh, Pf growth 96h)
O=C(c1ccco1)N1CCN(Cc2nnnn2CC2CCCO2)CC1 (stereo unspecified)	none
Cc1ccc(-c2nn3c(C)nnc3s2)cc1N	CHX counter 15.9 (no result: Pf growth 96h)
CCOC(=O)c1cc(CC)sc1NC(=O)c1cc(OCC)c(OCC)c(OCC)c1	Pf growth 48h 8.3µM, Pf growth 96h 5.9µM
CCC(=O)Nc1cc(C(=O)OCC(=O)c2ccc(Cl)cc2Cl)ccc1C	none
O=C(Nc1ccc(Cl)cc1)c1ccc2c(c1)N(Cc1ccccc1)CCS2	none (no result: Pf growth 48h, Shiga toxin inh, CHX counter, NS1 function inh, Pf growth 96h)
C=C(C)COc1ccc(-c2nc(N)ncc2-c2ccc(Br)cc2)c(O)c1	Pf growth 48h 8.3µM, Pf growth 96h inconclusive, Sm TGR block inconclusive
N#CC(CC(=O)O)=C(c1ccccc1)c1ccccc1	none (no result: Pf growth 48h, Shiga toxin inh, CHX counter, Pf growth 96h, Sm TGR block)
Cc1ccc(C)c(NC(=O)c2sc(Cl)nc2C)c1	Pf growth 48h inconclusive
COc1ccccc1N1CC(C(=O)OCC(=O)Nc2c(C)cccc2C)CC1=O (stereo unspecified)	Pf growth 96h inconclusive
c1ccc(C2=NNC(c3ccccn3)=NN2)nc1	Shiga toxin inh 70.5, CHX counter 33.1, Pf growth 96h inconclusive
COc1ccc(C(=O)/C=C/C(=O)N(CC(=O)NCCC(C)C)Cc2cccs2)c(O)c1	Pf growth 48h inconclusive, Sm TGR block 2.8µM
